# Experimental data as given in PubChem BioAssay (NCI).
# Compounds without any hit were thinned out: in the full panel of roughly 79,000, 15% have a hit. A number with no mark means an inactive call. Activity calls are given as the source filed them. Cut-off read from the data, not from the text of the source: active = growth inhibition above about 70%; inactive = the rest.
# Legend:
# [1] = NCI Yeast Anticancer Drug Screen. Data for the wt1 strain (AID 149);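 note: 0% = growth of vehicle-treated wt1 cultures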; settings: S. cerevisiae wt1 strain (SPY 50644) growth inhibition, hits give high values
# How it was run: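 Vehicle-normalised growth inhibition; strain wt1; compound exposure.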
# [2] = NCI Yeast Anticancer Drug Screen. Data for the rad50EPP+ strain (AID 151);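 note: 0% = growth of vehicle-treated control cultures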; settings: S. cerevisiae rad50 mutant strain, hits give high values
# How it was run: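 Vehicle-normalised growth inhibition; rad50EPP+ yeast strain, altered in DNA damage repair, compound-treated.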
# [3] = NCI Yeast Anticancer Drug Screen. Data for the mgt1 strain (AID 153); settings: S. cerevisiae mgt1 mutant growth inhibition, hits give high values
# How it was run: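 Vehicle-normalized growth inhibition is determined in mgt1 yeast, a strain selected for a defined alteration in DNA repair or cell cycle control.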
# [4] = NCI Yeast Anticancer Drug Screen. Data for the rad50 strain (AID 155);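 note: 0% = growth of vehicle-only cultures of the same strain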; settings: S. cerevisiae rad50 strain growth inhibition, hits give high values
# How it was run: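 A DNA repair-deficient yeast mutant serves as the test organism; compound-induced growth inhibition is calculated against vehicle-treated cells.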
# [5] = NCI Yeast Anticancer Drug Screen. Data for the mec2-1 strain (AID 157); settings: S. cerevisiae mec2-1 strain, hits give high values
# How it was run: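 Mutant yeast (mec2-1) grown with compound; growth inhibition relative to vehicle control reported.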
# [6] = NCI Yeast Anticancer Drug Screen. Data for the rad14 strain (AID 159);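 note: 0% = growth of vehicle-treated control cultures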; settings: S. cerevisiae rad14 strain growth inhibition, hits give high values
# How it was run: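 Vehicle-treated cultures served as the baseline for growth inhibition of a DNA repair-mutant yeast strain exposed to each compound.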
# [7] = NCI Yeast Anticancer Drug Screen. Data for the sgs1 mgt1 strain (AID 161);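 note: 0% = growth of cultures given vehicle only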; settings: S. cerevisiae sgs1 mgt1 strain, hits give high values
# How it was run: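 Percent growth inhibition was derived by comparing compound-exposed mutant yeast with vehicle-exposed cultures. The strain carries alterations in DNA damage repair.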
# [8] = NCI Yeast Anticancer Drug Screen. Data for the CLN2oe strain (AID 163);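 note: 0% = growth of vehicle-only control cultures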; settings: S. cerevisiae CLN2oe strain, hits give high values
# How it was run: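 Compounds are applied to yeast harbouring a defined cell-cycle control change; reduced growth compared with vehicle-treated controls gives the value.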
# [9] = NCI Yeast Anticancer Drug Screen. Data for the cln2 rad14 strain (AID 165);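 note: 0% = growth equal to vehicle treated cultures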; settings: S. cerevisiae cln2 rad14 strain, hits give high values
# How it was run: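 Readout is yeast growth inhibition versus vehicle-treated controls, using a strain with cln2 and rad14 alterations exposed to compound.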
# [10] = NCI Yeast Anticancer Drug Screen. Data for the bub3 strain (AID 167); settings: S. cerevisiae bub3 mutant strain, hits give high values
# How it was run: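 Inhibition values come from growth of compound-treated mutant yeast normalised to vehicle-treated controls.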
# [11] = NCI Yeast Anticancer Drug Screen. Data for the wt2 strain (AID 169);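 note: 0% = growth of vehicle-treated yeast cultures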; settings: S. cerevisiae wt2 strain growth inhibition, hits give high values
# How it was run: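 Against vehicle-treated controls, the growth of yeast exposed to each compound was compared, and the inhibition was recorded.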
# [12] = NCI Yeast Anticancer Drug Screen. Data for the mlh1 strain (AID 171);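 note: 0% = growth of vehicle-treated control cultures of the same strain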; settings: S. cerevisiae mlh1 strain growth inhibition, hits give high values
# How it was run: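 Measured: yeast growth. Reference: vehicle-treated controls. Organism: strain with a defined alteration affecting DNA damage repair or cell cycle control, treated with compound.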
# [13] = NCI Yeast Anticancer Drug Screen. Data for the sgs1 strain (AID 173);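 note: 0% = growth of vehicle-only control cultures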; settings: S. cerevisiae sgs1 mutant, hits give high values
# How it was run: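 Each compound was added to cultures of the altered yeast strain. Growth was recorded, and inhibition was derived by comparison with vehicle controls.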
# [14] = NCI Yeast Anticancer Drug Screen. Data for the mlh1 rad18 strain (AID 175); settings: S. cerevisiae mlh1 rad18 strain growth inhibition, hits give high values
# How it was run: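 Genetically defined yeast (DNA repair-deficient) exposed to compounds; growth inhibition determined relative to vehicle.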
# [15] = NCI Yeast Anticancer Drug Screen. Data for the rad18 strain (AID 177); settings: S. cerevisiae rad18 mutant growth inhibition, hits give high values
# How it was run: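 Vehicle-treated cultures served as the baseline for scoring compound-induced growth inhibition in DNA-repair-mutant yeast.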
# [16] = at 5.0 µM (retest, dose inferred, filed as 0.5)
# [17] = at 50.0 µM (retest, dose inferred, filed as 5.0)
smiles,measurement,setting,value
c1ccc(C2=NNC3c4ccccc4-c4ccccc4N3C2)cc1 (stereo not drawn),growth inhibition,[1]; at 1.2 µM,-4%
same,growth inhibition,[1]; at 3.7 µM,-5%
same,growth inhibition,[1]; at 11.0 µM,-3%
same,growth inhibition,[1]; at 33.0 µM,0%
same,growth inhibition,[1]; at 100.0 µM,10%
same,growth inhibition,[2]; at 1.2 µM,-2%
same,growth inhibition,[2]; at 3.7 µM,1%
same,growth inhibition,[2]; at 11.0 µM,5%
same,growth inhibition,[2]; at 33.0 µM,27%
same,growth inhibition,[2]; at 100.0 µM,35%
same,growth inhibition,[3]; at 1.2 µM,-1%
same,growth inhibition,[3]; at 3.7 µM,8%
same,growth inhibition,[3]; at 11.0 µM,-4%
same,growth inhibition,[3]; at 33.0 µM,-2%
same,growth inhibition,[3]; at 100.0 µM,47%
same,growth inhibition,[4]; at 1.2 µM,0%
same,growth inhibition,[4]; at 3.7 µM,9%
same,growth inhibition,[4]; [16],16%
same,growth inhibition,[4]; at 11.0 µM,11%
same,growth inhibition,[4]; at 33.0 µM,33%
same,growth inhibition,[4]; [17],67%
same,growth inhibition,[4]; at 50.0 µM,84.9% (active)
same,growth inhibition,[4]; at 100.0 µM,92% (active)
same,growth inhibition,[5]; at 1.2 µM,1%
same,growth inhibition,[5]; at 3.7 µM,2%
same,growth inhibition,[5]; [16],6%
same,growth inhibition,[5]; at 11.0 µM,3%
same,growth inhibition,[5]; at 33.0 µM,5%
same,growth inhibition,[5]; [17],7%
same,growth inhibition,[5]; at 50.0 µM,12.4%
same,growth inhibition,[5]; at 100.0 µM,43%
same,growth inhibition,[6]; at 1.2 µM,-5%
same,growth inhibition,[6]; at 3.7 µM,-11%
same,growth inhibition,[6]; at 11.0 µM,0%
same,growth inhibition,[6]; at 33.0 µM,8%
same,growth inhibition,[6]; at 100.0 µM,26%
same,growth inhibition,[7]; [16],6%
same,growth inhibition,[7]; [17],35%
same,growth inhibition,[7]; at 50.0 µM,1.35%
same,growth inhibition,[8]; at 1.2 µM,0%
same,growth inhibition,[8]; at 3.7 µM,-5%
same,growth inhibition,[8]; at 11.0 µM,-3%
same,growth inhibition,[8]; at 33.0 µM,1%
same,growth inhibition,[8]; at 100.0 µM,8%
same,growth inhibition,[9]; [16],-122%
same,growth inhibition,[9]; [17],38%
same,growth inhibition,[9]; at 50.0 µM,19.5%
same,growth inhibition,[10]; at 1.2 µM,2%
same,growth inhibition,[10]; at 3.7 µM,-14%
same,growth inhibition,[10]; [16],1%
same,growth inhibition,[10]; at 11.0 µM,5%
same,growth inhibition,[10]; at 33.0 µM,11%
same,growth inhibition,[10]; [17],55%
same,growth inhibition,[10]; at 50.0 µM,41%
same,growth inhibition,[10]; at 100.0 µM,42%
same,growth inhibition,[11]; at 1.2 µM,-6%
same,growth inhibition,[11]; at 3.7 µM,-5%
same,growth inhibition,[11]; at 11.0 µM,-6%
same,growth inhibition,[11]; at 33.0 µM,1%
same,growth inhibition,[11]; at 100.0 µM,68%
same,growth inhibition,[12]; at 1.2 µM,-1%
same,growth inhibition,[12]; at 3.7 µM,9%
same,growth inhibition,[12]; at 11.0 µM,2%
same,growth inhibition,[12]; at 33.0 µM,19%
same,growth inhibition,[12]; at 100.0 µM,58%
same,growth inhibition,[13]; at 1.2 µM,-3%
same,growth inhibition,[13]; at 3.7 µM,-4%
same,growth inhibition,[13]; at 11.0 µM,-5%
same,growth inhibition,[13]; at 33.0 µM,2%
same,growth inhibition,[13]; at 100.0 µM,16%
same,growth inhibition,[14]; [16],11%
same,growth inhibition,[14]; [17],50%
same,growth inhibition,[14]; at 50.0 µM,34%
same,growth inhibition,[15]; at 1.2 µM,0%
same,growth inhibition,[15]; at 3.7 µM,0%
same,growth inhibition,[15]; at 11.0 µM,-2%
same,growth inhibition,[15]; at 33.0 µM,7%
same,growth inhibition,[15]; at 100.0 µM,55%
